Screening data as filed in PubChem.
Shown is part of a subset that was picked to be rich in hits.
HTT-AS act – Primary qHTS for Identification of Small Molecule Activators of Huntingtin-Antisense Promoter Activity | AID 1508624, 2021 | Potency, µM (titrated, usually from 57.5 µM), without a hit: at the highest dose activity change, positive = activation, actives largely listed as activators | HEK293 HTT-AS promoter firefly luciferase reporter, 24 h; response scale: percent change from vehicle, -100% = no light | 48,000 compounds, 0.24% hits; note: potency is the fitted concentration of half-maximal effect; nearly all actives have a fitted effect of over 55% in size
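HEK293 luciferase promoter-reporter cells (2,500/well) plated 24 h, then compounds added at up to 57.5 uM final for 24 h at 37 °C. Firefly luminescence by Dual-Glo, normalized to vehicle (0%) and zero RLU (-100%).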
HTT promoter inh – Primary qHTS for Identification of Small Molecule Inhibitors of Huntingtin Promoter Activity; Potency, µM (doses to about 57.5 µM), inactives show at the highest dose activity change, negative = inhibition, hits mostly inhibitors; 48,000 compounds, 0.93% hits; HEK293 HTT promoter firefly luciferase reporter, 24 h; AID 1508623, 2021; note: potency is the fitted concentration of half-maximal effect; nearly all actives have a fitted effect of over 50% in size
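Quantitative HTS used concentration series of up to 57.5 uM final on HEK293 luciferase reporter cells, 24 h at 37 degrees C. Readout was Dual-Glo firefly luminescence.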
NTMT1 inh – Primary qHTS for Inhibitors of N-terminal methyltransferase 1 (NTMT1): MTaseGlo Assay; 59,000 compounds, 2.5% hits; NTMT1 MTase-Glo SAH luminescence, purified enzyme; N-terminal Xaa-Pro-Lys N-methyltransferase 1 (Homo sapiens), Q9BV86; Potency, µM (doses to about 114 µM), without a hit: at the highest dose activity change, negative = inhibition, usual class: inhibitors;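 note: potency is the fitted concentration of half-maximal effect; plate controls were DMSO vehicle for no effect and no enzyme for full effect; nearly all actives have a fitted effect of over 65% in size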
Target sequence (Q9BV86 whole entry, looked up): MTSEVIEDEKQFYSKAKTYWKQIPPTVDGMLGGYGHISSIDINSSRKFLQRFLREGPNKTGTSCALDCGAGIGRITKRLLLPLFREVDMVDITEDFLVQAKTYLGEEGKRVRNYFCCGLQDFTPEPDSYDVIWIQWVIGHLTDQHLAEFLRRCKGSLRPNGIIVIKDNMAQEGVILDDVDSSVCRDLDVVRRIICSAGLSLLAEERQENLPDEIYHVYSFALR
USP2a K63 – Confirmation Assay for Inhibitors of Ubiquitin-specific Protease USP2a Using CHOP2 as the Reporter: K633 | shares compounds with NTMT1 inh | USP2 cleavage of DiUb K63-3IQF, fluorescence kinetic | Potency, µM (highest dose often 57.5 µM), without a hit: top-dose activity change, negative = inhibition, most hits filed as inhibitors | 30 compounds, 80% hits | AID 652172, 2013
Casp6 inh – qHTS for Inhibitors of Ubiquitin-specific Protease USP2a Using CHOP2 as the Reporter: Caspase 6 Assay | Caspase 6 enzyme, Caspase-Glo 6 luminescence | 30 tested, under 10 active | activity change, negative = inhibition, % at 46.1 µM | shares compounds with NTMT1 inh
Active calls of the source: *; ? = inconclusive; . = no result given; [ ] = another dose, or the depositor's remark. Calls come from the whole dose curve; as a rule, active = well fitted curve in the direction sought with a large enough effect; inconclusive = small, poorly fitted or top-dose-only effect, or another doubt; inactive = no such curve, though single readings can be large; an effect the other way counts as inactive or inconclusive.

SMILES	HTT-AS act	HTT promoter inh	NTMT1 inh	others
C=C1CC[C@@H]2[C@](C)(CO)[C@H](O)CC[C@@]2(C)[C@@H]1C/C=C1/C(=O)OCC1OC(=O)/C(=C/CO)C(O)C[C@@H]1C(=C)CC[C@@H]2[C@](C)(CO)[C@H](O)CC[C@]21C (stereo not given in full)	.	.	-6.4%[12.6 µM]
CCCC(=O)Nc1ccc(O)c(C(C)=O)c1	-2.9%	0.8%	-8.9%[57.5 µM]
Cc1ccc(-c2cc(C(=O)Nc3ccc(S(N)(=O)=O)cc3)c3cccc(C)c3n2)cc1C	.	.	.	USP2a K63=10.9µM*;Casp6 inh=?
Cc1ccc(-c2cc(C(=O)Nc3ccc(-n4cccn4)cc3)c3ccccc3n2)cc1C	.	.	-12.2%	USP2a K63=8.63µM*;Casp6 inh=-7.3
COc1cc(O)c(C(CC(=O)N2CCCC(C)(C)C2)c2ccc3c(c2)OCO3)c(OC)c1 (stereo not given)	.	.	16.4%
CC(C)(C)C(=O)CN1C(=O)[C@H](NC(=O)Nc2cccc(C(=O)O)c2)CN(C2CCCCC2)c2ccccc21	.	.	3.2%
Cc1cccc(N2CCN(c3ccc(NC(=O)c4ccccc4)cc3C(=O)O)CC2C)c1 (stereo not given)	-9.8%	-9.7%	-5.2%
Cc1cccc(NC(=O)c2oc3c(c2C)-c2[nH]ncc2CC3)c1C	?	36.6%	-1.2%
C=CCC/C=C/C#CCCCCCCCC[C@H]1C(=O)O[C@H](C)[C@@H]1O	.	.	13.2%[29.8 µM]
CC(=O)Nc1ncc(S(=O)(=O)N2CCOCC2)s1	.	.	-1.4%
Cc1ccc(Cc2c(C)nc3c(-c4ccccc4)c(C)[nH]n3c2=O)cc1	-41.9%	?	6.8%
